Screens deposited in PubChem BioAssay by The Scripps Research Institute Molecular Screening Center.
In the library only some 0.87% were active in any assay of this set; here they are far more common.
TLR9-MyD88 block: inhibitors of TLR9-MyD88 association in cells, primary screen, cell-based, CHO, BLA complementation, fluorescence. Toll-like receptor 9 (Homo sapiens) + Myeloid differentiation primary response protein …. 340,000 tested, 0.21% active. AID 504734, 2011. CCF4 FRET ratio. inhibition, % at 4.98 µM;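 active = inhibition above the mean over all tested compounds plus 3 SD, cut at about 21% in these data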;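 note: 0% = DMSO only wells and 100% = clavulanate BLA inhibitor control wells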
TLR4-MyD88 BLA: inhibitors of TLR4-MyD88 association in cells, primary screen, cell-based, HeLa CL3-4, BLA complementation, FRET ratio; inhibition, % at 8.4 µM; AID 861, 2007; HeLa CL3-4 TLR4/MyD88 BLA complementation; Toll-like receptor 4 (Homo sapiens) + Myeloid differentiation primary response protein …; 200,000 tested, 0.18% active; in the data active = inhibition above about 25%;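 note: 0% = vehicle and 100% = reference inhibitor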
IDE cell activ: human IDE activators in live cells, primary screen, fluorescence polarization, HEK cells, FAbeta-B substrate; Insulin-degrading enzyme (Homo sapiens), P14735; FAbeta-B cleavage; 0% vehicle, 100% cell-free pure enzyme wells; activation, % at 5.96 µM; 340,000 tested, 0.073% active;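 active = activation above the mean of all tested compounds plus 3 SD, set per screening campaign, cut at about 17% in these data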
IDE inh: human IDE inhibitors in live cells, primary screen, fluorescence polarization, HEK cells, FAbetaB substrate; AID 434962, 2010; inhibition, % at 5.59 µM; FAbetaB cleavage; Insulin-degrading enzyme (Homo sapiens), P14735; 320,000 tested, 0.41% active;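 active = percent inhibition above the average of all tested compounds plus 3 SD, set per screening campaign, cut at about 16% in these data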;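 note: IDE supplied by intact live HEK cells; FP after avidin binding of uncleaved biotin substrate so inhibition keeps polarization high; 0% = DMSO wells and 100% = 60 µM reference IDE inhibitor Ii1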
NOD2 RIPK2 PPI: NOD2-RIPK2 binding disruptors in cells, primary screen, fluorescence, CHO cells, BLA complementation | CCF4 ratio | AID 624267, 2012 | inhibition, % at 4.98 µM | 360,000 tested, 0.38% active; in the data active = inhibition above about 21%;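 note: 0% = vehicle only and 100% = reference blocker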
TLR9-MyD88 cf: TLR9-MyD88 association inhibitors, retest, confirmation, cell-based, CHO, BLA complementation, fluorescence, triplicate; shares compounds with TLR9-MyD88 block; CCF4 FRET ratio; inhibition, % at 4.98 µM; 680 tested, 51% active; AID 540250, 2011;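 active = mean inhibition across three repeats above about 21% taken from the earlier screen, limit read from the data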;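 note: blue over green emission ratio reports constitutive TLR9 MyD88 association via BLA complementation; 0% = DMSO vehicle wells and 100% = clavulanate BLA inhibitor wells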
BLA counter-1: beta-lactamase reporter inhibitors in CHO cells, artefact control for TLR9-MyD88 binding inhibitor project, cell-based, fluorescence | CHO-BLA cells, CCF4 FRET ratio, BLA reporter | 680 tested, 7% active | inhibition, % at 4.98 µM | shares compounds with TLR9-MyD88 block | AID 540251, 2011;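 active = mean inhibition above a 50% cutoff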;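 note: counterscreen of TLR9-MyD88 hits on CMV-driven BLA in CHO-K1 cells; 0% = DMSO alone and 100% = clavulanate blocking BLA; higher means less blue over green ratio so more BLA blockade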
TLR9 CHO cytotox: CHO cell viability loss – luminescence, single concentration, cytotoxicity control for TLR9-MyD88 binding inhibitor project | shares compounds with TLR9-MyD88 block | AID 588336, 2011 | TLR9-MyD88 CHO cells cytotoxicity | inhibition, % at 4.98 µM | 680 tested, 39% active; in the data active = inhibition above about 11%
NOD2-RIPK2 conf: NOD2-RIPK2 binding disruptors, retest, confirmation, fluorescence, CHO cells, BLA complementation, triplicate | shares compounds with NOD2 RIPK2 PPI | CCF4 FRET | inhibition, % at 4.98 µM | 1,200 tested, 70% active;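 active = mean inhibition across replicates above a set limit taken from the earlier primary screen, cut at about 21% in these data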;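 note: 0% = DMSO-only wells and the high end = clavulanate BLA-blocked wells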
BLA counter-2: hits BLA reporter in NOD2-RIPK2 inhibitor counterscreen; CHO BLA reporter, CCF4 FRET ratio; AID 624371; 1,200 tested, 57% active; shares compounds with NOD2 RIPK2 PPI; inhibition, % at 4.98 µM;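 active = mean inhibition above the low-control mean inhibition plus three low-control SD, cut at about 11% in these data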;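 note: 0% = DMSO only wells and 100% = clavulanate high control wells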
* marks the source's active call; other numbers are inactive results; . = no result shown.

SMILES	TLR9-MyD88 block	TLR4-MyD88 BLA	IDE cell activ	IDE inh	NOD2 RIPK2 PPI	NOD2-RIPK2 conf	BLA counter-2	others
COc1cc(/C=C/C(=O)/C=C(O)/C=C/c2ccc(O)c(OC)c2)ccc1O	28*	.	-15	15	54*	55*	57*	TLR9-MyD88 cf=30*;BLA counter-1=28;TLR9 CHO cytotox=6
Cc1nn(C)c(Cl)c1CN1CCC(CO)(CCOc2ccccc2)CC1	-13	14	3	-2	3	.	.
COC(=O)c1cc(=O)nc(NN=Cc2ccc(OC)cc2)s1	.	.	.	.	13	.	.
Cc1ccc(C)c(C(=O)NCCN(C)C)c1	12	-5	1	-1	0	.	.
CC1CCCC(C)N1C(=O)COC(=O)c1ccc(F)c(S(=O)(=O)N2CCOCC2)c1 (configuration not stated)	-1	.	3	0	-11	.	.
O=C(CN1C(=O)c2cccc3cccc1c23)Nc1ccccc1C(=O)NCc1ccco1	32*	-4	3	1	23*	22*	22*	TLR9-MyD88 cf=8;BLA counter-1=12;TLR9 CHO cytotox=3
Cc1nnc(N2C(=O)c3cccc4c([N+](=O)[O-])ccc(c34)C2=O)s1	80*	.	-8	11	91*	93*	87*	TLR9-MyD88 cf=67*;BLA counter-1=84*;TLR9 CHO cytotox=58*
NNC(=O)c1oc2nc(-c3ccc(Cl)cc3)cc(-c3ccccc3)c2c1N	24*	.	2	.	26*	62*	67*	TLR9-MyD88 cf=46*;BLA counter-1=41;TLR9 CHO cytotox=1
CCOC(=O)C1=C(CSc2nc3c(cc2C#N)CN(C)CC3)OC(N)=C(C#N)C1c1ccccc1 (configuration not stated)	-1	1	-4	3	-1	.	.
Clc1ccc2nc(N3CCNCC3)nc(-c3ccccc3)c2c1	24*	19	7	1	37*	38*	52*	TLR9-MyD88 cf=16;BLA counter-1=29;TLR9 CHO cytotox=-1
C[C@@H]1CC[C@H](Cc2ccc(-n3cccc3)cc2)N1C(=O)OC(C)(C)C	6	.	.	.	2	.	.
O=[N+]([O-])c1ccc(Sc2ccncn2)c([N+](=O)[O-])c1	12	.	.	.	24*	23*	-1
Nc1c(C(=O)Nc2ccc(Br)cc2)sc2nc(-c3ccco3)ccc12	36*	23	-16	2	26*	67*	66*
O=C1C=CC(=O)N1CCNc1ncc(C(F)(F)F)cc1Cl	28*	9	-46	.	47*	86*	24*	TLR9-MyD88 cf=32*;BLA counter-1=11;TLR9 CHO cytotox=100*
CC(=O)OCCNc1cc(Sc2nc3ccccc3[nH]2)c2nonc2c1[N+](=O)[O-]	56*	9	-33	14	89*	90*	38*	TLR9-MyD88 cf=60*;BLA counter-1=3;TLR9 CHO cytotox=99*
CCc1c(C)nc2ncnn2c1N1CCN(S(=O)(=O)c2ccc(OC)cc2)CC1	-11	-7	12	-1	-2	.	.
Cc1cc2nc(/C=C/c3nc4cc(C)c(C)cc4[nH]3)[nH]c2cc1C	40*	.	-1	-1	25*	32*	43*	TLR9-MyD88 cf=30*;BLA counter-1=32;TLR9 CHO cytotox=-2
N#Cc1sc2nc(-c3ccccc3)cc(C(F)(F)F)c2c1N	0	-2	0	.	-1	.	.
